# Assay results as given in the supplement of paper PMC4022240.
# ± gives the standard deviation.
# T1: HaloTag-ATRX ADD domain (163-292)
# T1 chain: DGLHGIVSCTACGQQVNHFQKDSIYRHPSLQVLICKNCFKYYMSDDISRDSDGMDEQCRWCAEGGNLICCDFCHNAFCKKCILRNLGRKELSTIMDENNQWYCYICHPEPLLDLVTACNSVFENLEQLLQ
# Columns and labels:
# Assay in all cases: peptide microarray binding signal (635 nm), min-max normalized on array (fraction of array maximum); higher = stronger binding
# [1] = target: T1, HaloTag-ATRX ADD domain (163-292)
# Procedure, shortened: (§1)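 Triplicate spots of histone 13-mer peptide–cellulose conjugates with a Cy3 tracer were printed on nitrocellulose and probed for 1 h at 4°C with biotin-labelled HaloTag reader fusions (10 nM to 1 μM) plus streptavidin-Alexa Fluor 647 or rabbit histone antibodies (1:10,000 to 1:2,000) plus anti-rabbit Alexa 647. An Axon GenePix 4000B read the 635 nm channel. Binding signal is the spot-triplicate mean intensity after min-max scaling within each library.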
# [2] = target: HaloTag-ING2 PHD (mouse Ing2 200-280)
# Procedure, shortened: as §1
# [3] = target: anti-H3K4me3 antibody ab8580
# Procedure, shortened: as §1
# [4] = target: anti-H3K9me3 antibody ab8898
# Procedure, shortened: as §1
# [5] = peptide region: H4 38-50, peptide modifications: H4K44me3 H4R45me2a, binder concentration: 1:2,000 dilution
# [6] = peptide region: H4 38-50, peptide modifications: H4K44me3 H4R45me2a, binder concentration: 1:10,000 dilution
# [7] = peptide region: H4 38-50, peptide modifications: H4K44me3 H4R45me2s, binder concentration: 1:2,000 dilution
# [8] = peptide region: H4 38-50, peptide modifications: H4K44me3 H4R45me2s, binder concentration: 1:10,000 dilution
# [9] = peptide region: H4 38-50, peptide modifications: H4R45cit, binder concentration: 1:2,000 dilution
# [10] = peptide region: H4 38-50, peptide modifications: H4R45cit, binder concentration: 1:10,000 dilution
# [11] = peptide region: H4 38-50, peptide modifications: H4R45me1, binder concentration: 1:2,000 dilution
# [12] = peptide region: H4 38-50, peptide modifications: H4R45me1, binder concentration: 1:10,000 dilution
# [13] = peptide region: H4 38-50, peptide modifications: H4R45me2a, binder concentration: 1:2,000 dilution
# [14] = peptide region: H4 38-50, peptide modifications: H4R45me2a, binder concentration: 1:10,000 dilution
# [15] = peptide region: H4 38-50, peptide modifications: H4R45me2s, binder concentration: 1:2,000 dilution
# [16] = peptide region: H4 38-50, peptide modifications: H4R45me2s, binder concentration: 1:10,000 dilution
# [17] = peptide region: H4 53-65, binder concentration: 1:2,000 dilution
# [18] = peptide region: H4 53-65, binder concentration: 1:10,000 dilution
# [19] = peptide region: H4 53-65, peptide modifications: H4K59ac, binder concentration: 1:2,000 dilution
# [20] = peptide region: H4 53-65, peptide modifications: H4K59ac, binder concentration: 1:10,000 dilution
# [21] = peptide region: H4 53-65, peptide modifications: H4K59me1, binder concentration: 1:2,000 dilution
# [22] = peptide region: H4 53-65, peptide modifications: H4K59me1, binder concentration: 1:10,000 dilution
# [23] = peptide region: H4 53-65, peptide modifications: H4K59me2, binder concentration: 1:2,000 dilution
# [24] = peptide region: H4 53-65, peptide modifications: H4K59me2, binder concentration: 1:10,000 dilution
binder,measurement,setting,value
ARRGGVKRISGLI [H4 38-50 A R R G G V Kme3 Rme2a I S G L I],peptide microarray binding signal,"[1]; peptide region: H4 38-50, peptide modifications: H4K44me3 H4R45me2a, binder concentration: 50 nM",0.00524 ± 0.00017
same,peptide microarray binding signal,"[1]; peptide region: H4 38-50, peptide modifications: H4K44me3 H4R45me2a, binder concentration: 500 nM",0.00852 ± 0.00069
same,peptide microarray binding signal,"[2]; peptide region: H4 38-50, peptide modifications: H4K44me3 H4R45me2a, binder concentration: 10 nM",0.0304 ± 0.0024
same,peptide microarray binding signal,"[2]; peptide region: H4 38-50, peptide modifications: H4K44me3 H4R45me2a, binder concentration: 100 nM",0.0612 ± 0.0075
same,peptide microarray binding signal,[3]; [5],0.0239 ± 0.0068
same,peptide microarray binding signal,[3]; [6],0.016 ± 0.00029
same,peptide microarray binding signal,[4]; [5],0.0197 ± 0.0016
same,peptide microarray binding signal,[4]; [6],0.009686 ± 5.3e-05
ARRGGVKRISGLI [H4 38-50 A R R G G V Kme3 Rme2s I S G L I],peptide microarray binding signal,"[1]; peptide region: H4 38-50, peptide modifications: H4K44me3 H4R45me2s, binder concentration: 50 nM",0.00533 ± 8.8e-05
same,peptide microarray binding signal,"[1]; peptide region: H4 38-50, peptide modifications: H4K44me3 H4R45me2s, binder concentration: 500 nM",0.0131 ± 0.0006
same,peptide microarray binding signal,"[2]; peptide region: H4 38-50, peptide modifications: H4K44me3 H4R45me2s, binder concentration: 10 nM",0.0355 ± 0.0027
same,peptide microarray binding signal,"[2]; peptide region: H4 38-50, peptide modifications: H4K44me3 H4R45me2s, binder concentration: 100 nM",0.0541 ± 0.0061
same,peptide microarray binding signal,[3]; [7],0.0265 ± 0.0032
same,peptide microarray binding signal,[3]; [8],0.0193 ± 0.0017
same,peptide microarray binding signal,[4]; [7],0.0291 ± 0.0028
same,peptide microarray binding signal,[4]; [8],0.0206 ± 0.0014
ARRGGVKRISGLI [H4 38-50 A R R G G V K Rcit I S G L I],peptide microarray binding signal,"[1]; peptide region: H4 38-50, peptide modifications: H4R45cit, binder concentration: 50 nM",0.00395 ± 6.8e-05
same,peptide microarray binding signal,"[1]; peptide region: H4 38-50, peptide modifications: H4R45cit, binder concentration: 500 nM",0.00619 ± 7.4e-05
same,peptide microarray binding signal,"[2]; peptide region: H4 38-50, peptide modifications: H4R45cit, binder concentration: 10 nM",0.00561 ± 4.7e-05
same,peptide microarray binding signal,"[2]; peptide region: H4 38-50, peptide modifications: H4R45cit, binder concentration: 100 nM",0.0163 ± 0.003
same,peptide microarray binding signal,[3]; [9],0.012 ± 0.0055
same,peptide microarray binding signal,[3]; [10],0.00976 ± 0.00034
same,peptide microarray binding signal,[4]; [9],0.00521 ± 0.00036
same,peptide microarray binding signal,[4]; [10],0.00271 ± 7.1e-05
ARRGGVKRISGLI [H4 38-50 A R R G G V K Rme I S G L I],peptide microarray binding signal,"[1]; peptide region: H4 38-50, peptide modifications: H4R45me1, binder concentration: 50 nM",0.00486 ± 6.2e-05
same,peptide microarray binding signal,"[1]; peptide region: H4 38-50, peptide modifications: H4R45me1, binder concentration: 500 nM",0.0107 ± 0.00046
same,peptide microarray binding signal,"[2]; peptide region: H4 38-50, peptide modifications: H4R45me1, binder concentration: 10 nM",0.01247 ± 0.00012
same,peptide microarray binding signal,"[2]; peptide region: H4 38-50, peptide modifications: H4R45me1, binder concentration: 100 nM",0.0215 ± 0.0011
same,peptide microarray binding signal,[3]; [11],0.00306 ± 5.9e-05
same,peptide microarray binding signal,[3]; [12],0.00508 ± 7.3e-05
same,peptide microarray binding signal,[4]; [11],0.0021 ± 4.5e-05
same,peptide microarray binding signal,[4]; [12],0.0019 ± 3.6e-05
ARRGGVKRISGLI [H4 38-50 A R R G G V K Rme2a I S G L I],peptide microarray binding signal,"[1]; peptide region: H4 38-50, peptide modifications: H4R45me2a, binder concentration: 50 nM",0.00589 ± 0.00093
same,peptide microarray binding signal,"[1]; peptide region: H4 38-50, peptide modifications: H4R45me2a, binder concentration: 500 nM",0.0275 ± 0.023
same,peptide microarray binding signal,"[2]; peptide region: H4 38-50, peptide modifications: H4R45me2a, binder concentration: 10 nM",0.0152 ± 0.0026
same,peptide microarray binding signal,"[2]; peptide region: H4 38-50, peptide modifications: H4R45me2a, binder concentration: 100 nM",0.024 ± 0.0022
same,peptide microarray binding signal,[3]; [13],0.00185 ± 3.4e-05
same,peptide microarray binding signal,[3]; [14],0.00468 ± 0.0014
same,peptide microarray binding signal,[4]; [13],0.00134 ± 0.00014
same,peptide microarray binding signal,[4]; [14],0.00144 ± 7.5e-05
ARRGGVKRISGLI [H4 38-50 A R R G G V K Rme2s I S G L I],peptide microarray binding signal,"[1]; peptide region: H4 38-50, peptide modifications: H4R45me2s, binder concentration: 50 nM",0.0042 ± 0.00012
same,peptide microarray binding signal,"[1]; peptide region: H4 38-50, peptide modifications: H4R45me2s, binder concentration: 500 nM",0.00971 ± 0.0016
same,peptide microarray binding signal,"[2]; peptide region: H4 38-50, peptide modifications: H4R45me2s, binder concentration: 10 nM",0.0212 ± 0.0027
same,peptide microarray binding signal,"[2]; peptide region: H4 38-50, peptide modifications: H4R45me2s, binder concentration: 100 nM",0.0349 ± 0.0095
same,peptide microarray binding signal,[3]; [15],0.00542 ± 0.0019
same,peptide microarray binding signal,[3]; [16],0.00702 ± 0.0012
same,peptide microarray binding signal,[4]; [15],0.00222 ± 0.0001
same,peptide microarray binding signal,[4]; [16],0.00173 ± 4.4e-05
ETRGVLKVFLENV [H4 53-65 E T R G V L K V F L E N V],peptide microarray binding signal,"[1]; peptide region: H4 53-65, binder concentration: 50 nM",0.00282 ± 3.2e-05
same,peptide microarray binding signal,"[1]; peptide region: H4 53-65, binder concentration: 500 nM",0.003334 ± 2.5e-05
same,peptide microarray binding signal,"[2]; peptide region: H4 53-65, binder concentration: 10 nM",0.00639 ± 0.00028
same,peptide microarray binding signal,"[2]; peptide region: H4 53-65, binder concentration: 100 nM",0.00461 ± 7.6e-05
same,peptide microarray binding signal,[3]; [17],0.00121 ± 3.5e-05
same,peptide microarray binding signal,[3]; [18],0.00188 ± 3.5e-05
same,peptide microarray binding signal,[4]; [17],0.00068 ± 1e-05
same,peptide microarray binding signal,[4]; [18],0.001211 ± 1.2e-05
ETRGVLKVFLENV [H4 53-65 E T R G V L Kac V F L E N V],peptide microarray binding signal,"[1]; peptide region: H4 53-65, peptide modifications: H4K59ac, binder concentration: 50 nM",0.00241 ± 3.2e-05
same,peptide microarray binding signal,"[1]; peptide region: H4 53-65, peptide modifications: H4K59ac, binder concentration: 500 nM",0.00333 ± 0.00022
same,peptide microarray binding signal,"[2]; peptide region: H4 53-65, peptide modifications: H4K59ac, binder concentration: 10 nM",0.00997 ± 0.0024
same,peptide microarray binding signal,"[2]; peptide region: H4 53-65, peptide modifications: H4K59ac, binder concentration: 100 nM",0.00425 ± 0.00013
same,peptide microarray binding signal,[3]; [19],0.00104 ± 4.9e-05
same,peptide microarray binding signal,[3]; [20],0.00143 ± 4.8e-05
same,peptide microarray binding signal,[4]; [19],0.000529 ± 1.3e-05
same,peptide microarray binding signal,[4]; [20],0.00104 ± 2.1e-05
ETRGVLKVFLENV [H4 53-65 E T R G V L Kme V F L E N V],peptide microarray binding signal,"[1]; peptide region: H4 53-65, peptide modifications: H4K59me1, binder concentration: 50 nM",0.00605 ± 0.00068
same,peptide microarray binding signal,"[1]; peptide region: H4 53-65, peptide modifications: H4K59me1, binder concentration: 500 nM",0.00795 ± 0.00042
same,peptide microarray binding signal,"[2]; peptide region: H4 53-65, peptide modifications: H4K59me1, binder concentration: 10 nM",0.00847 ± 0.001
same,peptide microarray binding signal,"[2]; peptide region: H4 53-65, peptide modifications: H4K59me1, binder concentration: 100 nM",0.0164 ± 0.0049
same,peptide microarray binding signal,[3]; [21],0.00213 ± 0.00025
same,peptide microarray binding signal,[3]; [22],0.00314 ± 0.00021
same,peptide microarray binding signal,[4]; [21],0.00166 ± 0.00016
same,peptide microarray binding signal,[4]; [22],0.00231 ± 8.4e-05
ETRGVLKVFLENV [H4 53-65 E T R G V L Kme2 V F L E N V],peptide microarray binding signal,"[1]; peptide region: H4 53-65, peptide modifications: H4K59me2, binder concentration: 50 nM",0.00674 ± 0.0001
same,peptide microarray binding signal,"[1]; peptide region: H4 53-65, peptide modifications: H4K59me2, binder concentration: 500 nM",0.00752 ± 0.00054
same,peptide microarray binding signal,"[2]; peptide region: H4 53-65, peptide modifications: H4K59me2, binder concentration: 10 nM",0.0113 ± 0.00022
same,peptide microarray binding signal,"[2]; peptide region: H4 53-65, peptide modifications: H4K59me2, binder concentration: 100 nM",0.00758 ± 0.0001
same,peptide microarray binding signal,[3]; [23],0.00177 ± 0.00011
same,peptide microarray binding signal,[3]; [24],0.00394 ± 0.0003
same,peptide microarray binding signal,[4]; [23],0.00122 ± 2.8e-05
same,peptide microarray binding signal,[4]; [24],0.003113 ± 2.6e-05
